Laboratory results taken from PubChem BioAssay AID1159580 (chemical genetic matrix, 2015).
Screen size: about 5,500 compounds; about 2,000 (36%) were called active. Inconclusive results (about 18%) are left out. No stated cut-off is given here; in the data, active means normalized growth mostly below about 0.91 (no sharp cut-off); inconclusive means no clear call, values can overlap the other calls; inactive means mostly above about 0.92. This is one part of the list.

Assay: chemical genetic growth profiling, strain panel (AID 1159580);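 further: tested at 20 µM; growth read once vehicle control cultures reached saturation at 30 °C; 1 = growth at the plate median or of vehicle wells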
Settings: S. cerevisiae deletion strains, growth OD

Measured: normalized growth

COC1C(O)C(O[C@H]2CC[C@]3(C=O)C4C(CC[C@]3(O)C2)[C@@]2(O)CC[C@H](C3=CC(=O)OC3)[C@@]2(C)C[C@H]4OC(C)=O)OC(C)C1OC(C)=O (some centres undefined)
active: locus YHR094C, strain hxt1, stronger effect = lower value 1.11 [resistant] | locus YKL068W, stronger effect = lower value 1.1 [resistant] | locus YKL085W, strain MDH1 (second series), stronger effect = lower value 1.1 [resistant] | locus YKL085W, strain MDH1, stronger effect = lower value 1.1 [resistant] | locus YLR102C, strain apc9, stronger effect = lower value 1.17 [resistant] | locus YLR371W, strain rom2, stronger effect = lower value 1.16 [resistant] | locus YNL307C, strain MCK1, stronger effect = lower value 1.12 [resistant] | locus YNR052C, strain pop2, stronger effect = lower value 1.13 [resistant] | locus YPR119W, strain clb2, stronger effect = lower value 1.11 [resistant]
inactive: locus YAL021C, strain ccr4, stronger effect = lower value 0.977 | locus YAL026C, strain drs2, stronger effect = lower value 1.02 | locus YAL030W, strain snc1, stronger effect = lower value 0.977 | locus YBL061C, strain skt5, stronger effect = lower value 1.02 | locus YBR009C, strain hhf1, stronger effect = lower value 0.973 | locus YBR021W, strain FUR4, stronger effect = lower value 1.02 | locus YBR023C, strain chs3, stronger effect = lower value 1.01 | locus YBR171W, strain sec66, stronger effect = lower value 1.04 | locus YBR229C, strain ROT2, stronger effect = lower value 1.02 | locus YBR231C, strain swc5, stronger effect = lower value 1 | locus YBR279W, strain paf1, stronger effect = lower value 1.01 | locus YCL011C, strain gbp2, stronger effect = lower value 1 | locus YCL016C, strain dcc1, stronger effect = lower value 1 | locus YCL029C, strain bik1, stronger effect = lower value 1.05 | locus YCL069W, strain vba3, stronger effect = lower value 1.01 | locus YCR088W, strain abp1, stronger effect = lower value 1.02 | locus YDL005C, strain med2, stronger effect = lower value 1.01 | locus YDL035C, strain GPR1, stronger effect = lower value 1.03 | locus YDL040C, strain nat1, stronger effect = lower value 1.03 | locus YDL074C, strain BRE1, stronger effect = lower value 1.04 | locus YDL101C, strain DUN1, stronger effect = lower value 1.02 | locus YDL134C, strain PPH21, stronger effect = lower value 1.03 | locus YDL185W, strain tfp1, stronger effect = lower value 1.01 | locus YDL192W, strain arf1, stronger effect = lower value 1.03 | locus YDR001C, strain nth1, stronger effect = lower value 1.02 | locus YDR069C, strain doa4, stronger effect = lower value 0.951 | locus YDR101C, strain arx1, stronger effect = lower value 1.04 | locus YDR137W, strain rgp1, stronger effect = lower value 1.04 | locus YDR159W, strain sac3, stronger effect = lower value 0.966 | locus YDR162C, strain NBP2, stronger effect = lower value 1.06 | locus YDR195W, strain ref2 1.01 | locus YDR297W, strain sur2, stronger effect = lower value 0.956 | locus YDR318W, strain mcm21, stronger effect = lower value 1.03 | locus YDR334W, strain swr1, stronger effect = lower value 1.02 | locus YDR335W, strain msn5, stronger effect = lower value 0.982 | locus YDR388W, stronger effect = lower value 1.07 | locus YDR392W, strain spt3, stronger effect = lower value 1.04 | locus YDR502C, strain sam2, stronger effect = lower value 1.03 | locus YEL003W, strain gim4, stronger effect = lower value 1.02 | locus YEL037C, strain rad23, stronger effect = lower value 1.01 | locus YEL061C, strain CIN8 (second series), stronger effect = lower value 1.02 | locus YER015W, strain faa2, stronger effect = lower value 1 | locus YER016W, strain bim1, stronger effect = lower value 1.01 | locus YER110C, stronger effect = lower value 1.09 | locus YER111C, strain swi4, stronger effect = lower value 1.02 | locus YER155C, strain BEM2 (second series), stronger effect = lower value 1.04 | locus YER155C, strain BEM2, stronger effect = lower value 1.03 | locus YER167W, strain BCK2, stronger effect = lower value 1.03 | locus YFR010W, strain ubp6, stronger effect = lower value 1.04 | locus YGL078C, strain dbp3, stronger effect = lower value 1.03 | locus YGL167C, strain pmr1, stronger effect = lower value 1.02 | locus YGL173C, strain kem1, stronger effect = lower value 1.03 | locus YGL227W, strain vid30, stronger effect = lower value 1.02 | locus YGL240W, strain doc1, stronger effect = lower value 0.973 | locus YGL248W, strain PDE1, stronger effect = lower value 1.04 | locus YGL253W, strain hxk2, stronger effect = lower value 0.984 | locus YGR135W, strain pre9, stronger effect = lower value 1.03 | locus YGR252W, strain gcn5, stronger effect = lower value 1.22 | locus YHR013C, strain ard1, stronger effect = lower value 1.01 | locus YHR027C, strain rpn1, stronger effect = lower value 0.996 | locus YHR079C, strain IRE1 (second series), stronger effect = lower value 1.01 | locus YHR129C, strain ARP1, stronger effect = lower value 1.03 | locus YHR142W, strain chs7, stronger effect = lower value 1.03 | locus YHR200W, strain rpn10, stronger effect = lower value 1.04 | locus YIL066C, strain RNR3, stronger effect = lower value 1.04 | locus YIL073C, strain SPO22, stronger effect = lower value 1.1 | locus YIL125W, strain kgd1, stronger effect = lower value 0.996 | locus YIR030C, strain dcg1, stronger effect = lower value 1.01 | locus YJL092W, strain hpr5, stronger effect = lower value 1.02 | locus YJL095W, strain BCK1 (second series), stronger effect = lower value 0.974 | locus YJL095W, strain BCK1, stronger effect = lower value 1.07 | locus YJL115W, strain asf1, stronger effect = lower value 1.01 | locus YJL129C, strain trk1, stronger effect = lower value 1.04 | locus YJL134W, strain LCB3, stronger effect = lower value 1.01 | locus YJL154C, strain vps35, stronger effect = lower value 1.01 | locus YJL164C, strain tpk1, stronger effect = lower value 1.02 | locus YJL166W, strain qcr8, stronger effect = lower value 0.991 | locus YJL168C, strain set2, stronger effect = lower value 1.03 | locus YJL187C, strain SWE1 (second series), stronger effect = lower value 1.03 | locus YJR043C, strain POL32, stronger effect = lower value 1.02 | locus YJR075W, strain HOC1, stronger effect = lower value 1.01 | locus YKL009W, strain mrt4, stronger effect = lower value 0.959 | locus YKL160W, strain elf1, stronger effect = lower value 1.02 | locus YKR001C, strain vps1, stronger effect = lower value 1.02 | locus YKR026C, strain gcn3, stronger effect = lower value 1.02 | locus YKR091W, strain srl3, stronger effect = lower value 1.02 | locus YLL001W, strain dnm1, stronger effect = lower value 1.02 | locus YLL026W, stronger effect = lower value 1 | locus YLL041C, strain sdh2, stronger effect = lower value 0.985 | locus YLR027C, strain aat2, stronger effect = lower value 0.979 | locus YLR039C, strain RIC1, stronger effect = lower value 1.1 | locus YLR058C, strain SHM2, stronger effect = lower value 1.02 | locus YLR221C, strain rsa3, stronger effect = lower value 0.988 | locus YLR258W, strain gsy2, stronger effect = lower value 0.973 | locus YLR262C, strain YPT6 (second series), stronger effect = lower value 1.05 | locus YLR268W, strain sec22, stronger effect = lower value 1.03 | locus YLR320W, strain mms22, stronger effect = lower value 1.02 | locus YLR342W, strain FKS1, stronger effect = lower value 1.01 | locus YLR357W, strain rsc2, stronger effect = lower value 1.03 | locus YLR370C, strain arc18, stronger effect = lower value 0.98 | locus YLR384C, strain iki3, stronger effect = lower value 0.987 | locus YLR418C, strain cdc73, stronger effect = lower value 1.02 | locus YML016C, strain PPZ1, stronger effect = lower value 1.02 | locus YML032C, strain rad52, stronger effect = lower value 1.03 | locus YML120C, strain ndi1, stronger effect = lower value 0.969 | locus YML124C, strain tub3, stronger effect = lower value 1.02 | locus YMR058W, strain fet3, stronger effect = lower value 1.02 | locus YMR078C, strain ctf18, stronger effect = lower value 1.07 | locus YMR125W, strain sto1, stronger effect = lower value 1.02 | locus YMR129W, stronger effect = lower value 0.978 | locus YMR205C, strain PFK2, stronger effect = lower value 0.986 | locus YMR223W, strain ubp8, stronger effect = lower value 1.01 | locus YMR231W, strain pep5, stronger effect = lower value 1.02 | locus YMR263W, strain SAP30, stronger effect = lower value 1.04 | locus YMR307W, strain GAS1, stronger effect = lower value 1.07 | locus YNL067W, strain RPL9B, stronger effect = lower value 1.02 | locus YNL071W, strain lat1, stronger effect = lower value 1.03 | locus YNL209W, strain ssb2, stronger effect = lower value 0.994 | locus YNL233W, strain BNI4, stronger effect = lower value 1.04 | locus YNL248C, strain rpa49, stronger effect = lower value 1.01 | locus YNL250W, strain rad50, stronger effect = lower value 1.04 | locus YNL271C, strain bni1, stronger effect = lower value 1.02 | locus YNL298W, strain CLA4, stronger effect = lower value 1.07 | locus YNL322C, strain KRE1 (second series), stronger effect = lower value 1.02 | locus YNR049C, strain mso1, stronger effect = lower value 0.972 | locus YOL012C, strain htz1 1.05 | locus YOL147C, strain pex11, stronger effect = lower value 1.02 | locus YOR001W, strain rrp6, stronger effect = lower value 0.97 | locus YOR061W, strain CKA2, stronger effect = lower value 1.04 | locus YOR069W, strain VPS5, stronger effect = lower value 1.02 | locus YOR070C, strain gyp1, stronger effect = lower value 0.989 | locus YOR080W, strain dia2, stronger effect = lower value 1.01 | locus YOR083W, strain WHI5, stronger effect = lower value 1.03 | locus YOR106W, strain vam3, stronger effect = lower value 1.01 | locus YOR136W, strain idh2, stronger effect = lower value 1.03 | locus YOR144C, strain elg1, stronger effect = lower value 1.03 | locus YOR184W, strain ser1, stronger effect = lower value 1.05 | locus YOR265W, strain rbl2, stronger effect = lower value 0.993 | locus YOR270C, strain vph1, stronger effect = lower value 1.04 | locus YOR290C, strain snf2, stronger effect = lower value 1.03 | locus YOR316C, strain cot1, stronger effect = lower value 1.08 | locus YPL051W, strain arl3, stronger effect = lower value 1.02 | locus YPL078C, strain atp4, stronger effect = lower value 1.01 | locus YPL106C, strain sse1, stronger effect = lower value 1.05 | locus YPL240C, strain hsp82, stronger effect = lower value 1.01 | locus YPL241C, strain CIN2, stronger effect = lower value 1.01 | locus YPR141C, strain kar3, stronger effect = lower value 0.98 | locus YPR163C, strain tif3, stronger effect = lower value 1.03 | locus YPR167C, strain met16, stronger effect = lower value 1.02 | strain wtn01, stronger effect = lower value 1.02
